Hits are enriched below; roughly 5% of the tested compounds scored in any of these assays.
Caspase-1 inhib: caspase-1 (human) inhibition, allosteric or competitive; P29466; 75,000 compounds, 0.03% hits; AID 900; Potency, µM (series often up to 57.5 µM), without a hit: top-dose activity change, negative = inhibition, most hits filed as inhibitors; Caspase-1 enzyme, Ac-WEHD-AFC fluorogenic rate;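 also: plate controls were vehicle for no effect and no substrate for full effect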
Target sequence (P29466 120-297 limits assumed): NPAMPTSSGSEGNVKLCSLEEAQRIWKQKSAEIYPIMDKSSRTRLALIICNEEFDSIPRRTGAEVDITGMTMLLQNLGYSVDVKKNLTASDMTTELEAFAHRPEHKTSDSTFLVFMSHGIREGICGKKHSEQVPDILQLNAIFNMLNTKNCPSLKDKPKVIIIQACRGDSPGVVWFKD
Target sequence (P29466 317-404 limits assumed): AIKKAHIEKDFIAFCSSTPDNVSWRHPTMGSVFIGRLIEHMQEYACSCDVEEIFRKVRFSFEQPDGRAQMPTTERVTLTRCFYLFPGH
USP2a inh: inhibitors of human ubiquitin-specific protease USP2a; USP2a enzymatic assay, qHTS inhibition; Potency, µM (top dose mostly 38.3 µM), for inactives: at the top dose activity change, negative = inhibition, actives largely listed as inhibitors; 60,000 compounds, 0.1% hits; AID 927; also: nearly all actives have a fitted effect of over 60% in size
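USP2 core (20nM final) preincubated 30 min RT with compound, then Ub-PLA2 20nM and NBD C6-HPC 20uM final added; buffer 20mM Tris-HCl pH 8.0, 2mM CaCl2. Fluorescence Ex 460/Em 535 read at 0 and 2.5 h; normalized to NEM.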
TSHR agonist: agonists of human thyroid stimulating hormone receptor | AID 926 | 73,000 compounds, 0.48% hits | Potency, µM (titrated, usually from 57.1 µM), inactives show at the highest dose activation, most hits filed as activators | HEK293-CNG-TSHR cells (CNG channel as cAMP sensor), membrane potential dye, cAMP; active = well fitted activation curve with a large enough effect in the main read-out, with a control signal flat, not every such curve was filed as active; inconclusive = small, poorly fitted or top-dose-only effect, or a change in a side signal; inactive = no such curve, though single readings can be large or run the other way; % of control where 0% means no effect;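 also: the control signal comes from parental cells without the receptor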
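HEK 293 cells stably expressing TSHR and a modified CNG channel, with CNG-only parental cells as counterscreen, were preloaded 60 min at room temperature with membrane potential dye containing 100 uM RO 20-1724. Compound exposure was 30 min, and depolarization was read as fluorescence at 590 nm.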
CRE Fsk mod: CRE-bla signaling modulation under forskolin stimulation; CHO CRE-bla reporter (cAMP response element driving beta-lactamase), forskolin EC10, beta-lactamase ratio; 71,000 compounds, 2.5% hits; Potency, µM (top dose mostly 38.2 µM), inactives show at the highest dose activity change, negative = inhibition, most hits filed as activators; active = well fitted activation curve with a large enough effect in the signal ratio, with a control signal flat, not every such curve was filed as active; inconclusive = small, poorly fitted or top-dose-only effect, or effect the other way, or a change in a side signal; the % refers to the signal ratio; also: % of control where 0% means no effect
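Beta-lactamase reporter under a cAMP responsive element in CHO cells; compounds tested in titration series against EC10 NKH 477, 3 h at 37 °C. Read-out: CCF4 FRET ratio 460nm/530nm (excitation 405nm) giving %Activity, fitted to AC50.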
Caspase-7 inhib: allosteric or competitive inhibitors of human caspase-7; Potency, µM (series often up to 57.5 µM), inactives show at the top dose activity change, negative = inhibition, hits mostly inhibitors; recombinant caspase-7, Ac-DEVD-AFC fluorescence rate; 75,000 compounds, 0.02% hits; active = well fitted inhibition curve with a large enough effect in the main read-out, with a control signal flat, not every such curve was filed as active; inconclusive = small, poorly fitted or top-dose-only effect, or a change in a side signal; also: % of control where 0% means no effect
HEK293 cAMP cs: parental HEK293 cAMP activation (counter-screen); parental HEK293 CNG cAMP sensor, membrane potential fluorescence; Potency, µM (top dose mostly 57.1 µM), for the others: at the top dose activation, actives largely listed as activators; 73,000 compounds, 2.5% hits; also: % of control where 0% means no effect; nearly all actives have a fitted effect of over 55% in size
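Parental HEK 293 cells stably expressing a cAMP-gated CNG channel were loaded with membrane potential dye containing 100 uM RO 20-1724 for 60 min. Compound added for 30 min; depolarization read as fluorescence intensity at 590 nm.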
Numbers without * were called inactive; ? = inconclusive; . = not tested or not shown; [ ] = another dose, or the depositor's remark. Unless noted, calls follow the shape of the dose curve; as a rule, active = well fitted curve in the direction sought with a large enough effect; inconclusive = small, poorly fitted or top-dose-only effect, or another doubt; inactive = no such curve, though single readings can be large; an effect the other way counts as inactive or inconclusive. Potency is read from the fitted curve at half-maximal effect.

SMILES	Caspase-1 inhib	USP2a inh	TSHR agonist	CRE Fsk mod	Caspase-7 inhib	HEK293 cAMP cs
C/C(=C\COc1cc(=O)[nH]c2ccccc12)CC[C@@H](O)C(C)(C)O	.	.	1%	-11%	.	-4%
CCn1c2ccccc2c2nnc(SCC(=O)NCCOC)nc21	-2%	-4%	1%	?	-2%	2%
CCCCC(=O)N(c1ccc(OCC)cc1)C1C=CS(=O)(=O)C1 (stereo unspecified)	2%	-2%	-1%[11.4 µM]	1%	1%	2%
O=C(CSc1nnnn1Cc1ccccc1)Nc1ccc2c(c1)OCCO2	0%	7%	3.2µM*	-14%	0%	4%
O=C(Nc1ccc2c(c1)OCO2)c1nn(-c2ccccc2)c(=O)c2ccccc12	-3%	37%	?	13%	-5%	25µM*
COc1cc(/C=C\C(=O)CC(=O)/C=C\c2ccc(O)c(OC)c2)ccc1O	.	.	?	?	.	-36%
CC1(C)Oc2cc3c(cc2O1)OC(C)(C)O3	2%[11.5 µM]	.	?	.	4%[11.5 µM]	3.2µM*
O[C@@H]1CC[C@H]2Cc3ccccc3N=C21	.	.	-3%	-16%	.	2%
Cc1ccc(C2C3=C(CC(C)(C)CC3=O)NC3=C2C(=O)CC(C)(C)C3)o1	-11%	13%	13µM*	?	-13%	3%
COCCn1c(=O)c(CCc2ccccc2)nc2cnc(Oc3ccccc3)nc21	-8%	44%	?	?	-9%	25µM*
Cc1ccc(CNc2cc(-c3nn4c(C)nnc4s3)ccc2C)s1	?	4%	.	20µM*	-23%	12%
N#Cc1cc2c(=O)n3ccccc3nc2n(CCCn2ccnc2)c1=N	.	-5%	-1%	10µM*	?	-12%
COc1ccc(CCN2C(=O)c3cccnc3C2=O)cc1OC	-1%	-4%	-2%	1%	7%	3%
COC(=O)[C@@]1(Cc2ccc(OC)cc2)[C@H]2c3cc(C(=O)N4CCCC4)n(Cc4ccc(C)o4)c3C[C@H]2CN1C(=O)c1ccccc1	-2%	.	?	3%	-4%	3.2µM*
CCOc1cc2[nH]c(=S)n(CCCN3CCOCC3)c(=O)c2cc1OCC	0%	-3%	3%	0%	-1%	13%
CC(=O)Nc1cccc(NC(=O)CSc2ncc(-c3ccc(Cl)cc3)n2Cc2ccco2)c1	-3%	11%	?	?	-6%	25µM*
COc1ccc(C(CNC(=O)c2cc(C)oc2C)N2CCOCC2)cc1 (stereo unspecified)	2%	8%	?	-5%	-5%	?
CCOC(=O)N1CCN(Cc2cc(=O)oc3ccc4ccccc4c23)CC1	-3%	19%	?	6%	-3%	25µM*
COC(=O)c1sccc1NC(=O)c1ccc(OC)cc1	-3%	-1%	32%	?	-1%	15%
COC(=O)[C@@]1(Cc2ccc(OC)cc2)[C@H]2c3cc(C(=O)N4CCCC4)n(Cc4ccc(Cl)c(C(F)(F)F)c4)c3C[C@H]2CN1C(=O)c1ccccc1	-2%	.	?	1%	-5%	?
Cc1oc(-c2cccc(Cl)c2)nc1CN1CCCC(C(=O)NCc2ccco2)C1 (stereo unspecified)	0%	27%	6%[11.4 µM]	-24%	0%	17%
Cc1cc(C)n(CCc2nc(-c3cc4ccccc4o3)cs2)n1	0%	44%	?	?	-4%	16µM*
CCCn1c(-c2ccc(F)cc2)nc2c(N3CCN(Cc4nc(OC)cc(OC)n4)CC3)nc(C)nc21	-3%	.	?	8%	-3%	16µM*
Cc1ccsc1-c1nc(CSCC(=O)NCc2ccc3c(c2)OCO3)c(C)o1	-2%	.	20µM*	20%	-5%	20%
COC(=O)Nc1nc2ccc(C(=O)c3ccccc3)cc2[nH]1	3%	49%	-12%[25.6 µM]	10µM*	-1%	8%[25.6 µM]
CC(C)n1c(C(=O)OCC(=O)NCc2ccc3c(c2)OCO3)cc2sccc21	-2%	-7%	?	18%	-2%	7.9µM*
N#Cc1nc(COc2ccccc2)oc1N1CCCCC1	-3%	.	?	16%	-2%	?
